Source: PubChem
aSyn 5UTR act: Activators working through SNCA 5'UTR binding (MLPCN); alpha-synuclein 5'UTR reporter, activators screen; activity score, % (tested at 7.5 µM), hits read low; 300,000 compounds, 7.1% hits; in the data active = activity score below about -60%
A number is an active result; n = inactive. A selection follows.

SMILES | aSyn 5UTR act
COc1cccc(-c2nc(N3CCN(C)CC3)c3ccccc3n2)c1O | -165.0
COc1ccsc1C(=O)Nc1ccc(F)cc1F | -69
COc1cc(-c2ccc(=O)[nH]n2)ccc1OC(F)F | n
c1cncc(-c2nc(-c3ccc4c(c3)OCO4)cs2)c1 | -117.2
Cc1ccc(C(=O)Nc2ccccc2Sc2ccccc2)cc1 | -62
COc1ccc2cc(CCNC(=O)c3cccs3)c(=O)[nH]c2c1 | -138
Cc1ccc(-c2[nH]n3c(=O)c4c(nc3c2C)CCCC4)cc1 | -75
COC(=O)CSc1nc2cc(OC)ccc2cc1C#N | -133.1
Oc1[nH]c2ccccc2c1N=Nc1nncc2ccccc12 | -62
OCc1cn(-c2ccccc2)nc1-c1ccc2c(c1)OCCO2 | -133
COc1ccccc1/C=C1\SC(N2CCC(C)CC2)=NC1=O | -94
CN(C(=O)COC(=O)/C=C/c1ccccc1[N+](=O)[O-])c1ccccc1 | -69
O=C(Cc1cccs1)Nc1nc2ccccc2s1 | -82.2
CC(C)OC(=O)/C(C#N)=C/c1cn(Cc2ccccc2)c2ccccc12 | n
CCN(CC)c1ccc(NC(=O)Nc2cccc3ccccc23)cc1 | -115
CCN(CC)S(=O)(=O)c1ccc2c(c1)nc(-c1ccccn1)n2C | -73
FC(F)(F)Oc1ccc(Nc2nc3ccccc3o2)cc1 | -259.5
CCc1ccc(NC(=O)CSc2nncn2-c2cccnc2)cc1 | -119
O=C(O)C1CCC(c2ccc(-c3ccccc3)cc2)CC1 (stereo unspecified) | -84.4
COC(=O)C1=C(O)/C(=C\c2cc(C)n(-c3ccccc3C)c2C)N=C1C | -82
C/C(=N\NC(=O)CCCNc1ccc(C)cc1)c1ccccn1 | n
Nc1ccc(Oc2cc(N)cc(Oc3ccccc3)c2)cc1 | -173
FC(F)(F)c1ccccc1/C=N/Nc1ccccn1 | -93.5
CC1Oc2ccccc2C=C1/C=N/NC(=O)c1ccccc1O (stereo unspecified) | -130.8
O=C(COc1ccc(F)c(Cl)c1)c1ccc[nH]1 | -71
SMILES | aSyn 5UTR act
Cc1ccc(C)c(NC(=O)/C(C#N)=C/c2cn(CC(=O)NCc3ccco3)c3ccccc23)c1 | n
Cc1ccccc1C(=O)NC(CC(C)C)C(=O)OCc1cc(=O)n2cc(Br)ccc2n1 (stereo unspecified) | -72.8
O=C(O)c1nc2ccccc2nc1C(=O)O | -166.1
O=C(/C=C/c1ccc(OCCCF)cc1)Nc1ccnc(-c2cccnc2)n1 | -121
CCCC(=O)Nc1sc(C(=O)Nc2cccc(N)c2)c(C)c1C(=O)OC | -84
COC(=O)C[C@](O)(CCCC(C)(C)O)C(=O)O[C@@H]1C(OC)=C[C@]23CCCN2CCc2cc4c(cc2[C@H]13)OCO4 | n
OCCN1CCN(CC/C=C2/c3ccccc3CSc3ccccc32)CC1 | n
Cc1cc(/C=N/n2cnnc2)c(C)n1-c1ccc(OCc2ccccc2F)cc1 | -82
O=C(NCCc1c[nH]c2ccccc12)c1cnc2sccn2c1=O | -152
Cc1ccc(NC2CC(=O)N(Cc3ccccc3)C2=O)cc1 (stereo unspecified) | -66
O=[N+]([O-])c1cccc(-c2cnc3ccccc3n2)c1 | -93
Clc1ccc(N2CCN(c3cnc4ccccc4n3)CC2)cc1 | -137
Cc1ccc(-c2cc(C(=O)N3CCCc4ccccc43)no2)cc1 | -150.2
Cc1cc(C(=O)N/N=C/c2c(C)nn(-c3ccccc3)c2C)c(C)o1 | -69.2
Oc1ccc(Cl)cc1C1=NNC(c2ccc(Cl)cc2)C1 (stereo unspecified) | -90
CCOC(=O)c1oc2ccc(/C=N/O)c(Cl)c2c1C | -140
O=C(Nc1nc2ccccc2s1)c1ccc([N+](=O)[O-])o1 | -173
CCN1C(=O)/C(=C\N2CCCCCC2)SC1=S | -112.0
NC1=C(Br)C(=O)c2ccccc2C1=O | n
Cc1ccc(O)c(N=Cc2sc3ccccc3c2Cl)c1 | -90.5
Cc1cc(C)n2nc(C(=O)NNC(=O)c3ccc(Cl)cc3)nc2n1 | -76
O=C(CSc1ccccc1)Nc1ccc2c(c1)OCO2 | -125
CCOC(=O)c1sc(NC(=O)C2CCC2)cc1C | -110.0
Cc1ccc(C(=O)O/N=C(\N)Cc2ccc([N+](=O)[O-])cc2)c(Cl)c1 | -73
CC1CC(C)CN(C(=O)c2cc3ccccc3o2)C1 (stereo unspecified) | -70
SMILES | aSyn 5UTR act
Cc1ccc(Cl)cc1Nc1nc(-c2sc(NC(=O)c3cccc(Cl)c3)nc2C)cs1 | -200.9
O=C1NCCN/C1=C\C(=O)c1cccc(Br)c1 | -61.8
S=C(Nc1ccccc1)Nc1cccc(Cl)c1Cl | -67.1
Cc1cc(O)c(C(=O)/C=C/c2ccccc2)c(=O)o1 | -103
COc1ccc(Nc2cc3n(c(=O)n2)CCc2cc(OC)c(OC)cc2-3)c(C)c1 | n
c1ccc(Cn2c(-c3cncs3)nc3ccccc32)cc1 | -92.0
CN1/C(=C/C(=O)c2ccc(Cl)cc2)Sc2cc3c(cc21)OCO3 | -160
